Active and inactive are the calls of the source. Calls follow the shape of the dose curve; as a rule, active = well fitted curve in the direction sought with a large enough effect; inconclusive = small, poorly fitted or top-dose-only effect, or another doubt; inactive = no such curve, though single readings can be large or run the other way.

For the first experiment, the target named is T1, Hexokinase-4 (Homo sapiens) + Glucokinase regulatory protein (Homo sapiens) (UniProt P35557+Q14397). The experiment in a line: qHTS assay for inhibitors of recombinant human GCK-GKRP interaction: ADP-Glo assay (AID 743206). Conditions: ADP-Glo luminescence, 60 min, 0% = vehicle-only wells with enzyme present; series mostly up to 76.9 µM. The method in brief: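 Pin-transferred compounds meet a 15 nM GST-GCK/15 nM FLAG-GKRP/2 uM S6P mix (dispense concentrations). ATP is then added to 0.4 mM final with 5 mM glucose, and the reaction runs 60 min at room temperature. ADP is quantified luminescently.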
T1 sequence (P35557 whole entry, looked up): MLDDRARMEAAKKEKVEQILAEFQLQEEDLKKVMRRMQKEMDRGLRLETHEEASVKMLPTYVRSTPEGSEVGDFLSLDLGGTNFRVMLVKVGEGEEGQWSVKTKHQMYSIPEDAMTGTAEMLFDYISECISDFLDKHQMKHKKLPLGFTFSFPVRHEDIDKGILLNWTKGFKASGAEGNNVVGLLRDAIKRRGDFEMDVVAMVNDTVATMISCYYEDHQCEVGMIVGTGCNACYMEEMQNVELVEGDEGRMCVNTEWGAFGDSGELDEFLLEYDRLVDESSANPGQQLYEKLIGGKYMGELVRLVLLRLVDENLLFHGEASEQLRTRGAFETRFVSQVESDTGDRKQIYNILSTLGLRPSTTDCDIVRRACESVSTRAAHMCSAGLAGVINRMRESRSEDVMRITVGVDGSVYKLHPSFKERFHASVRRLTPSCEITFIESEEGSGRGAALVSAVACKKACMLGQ
T1 sequence (Q14397 whole entry, looked up): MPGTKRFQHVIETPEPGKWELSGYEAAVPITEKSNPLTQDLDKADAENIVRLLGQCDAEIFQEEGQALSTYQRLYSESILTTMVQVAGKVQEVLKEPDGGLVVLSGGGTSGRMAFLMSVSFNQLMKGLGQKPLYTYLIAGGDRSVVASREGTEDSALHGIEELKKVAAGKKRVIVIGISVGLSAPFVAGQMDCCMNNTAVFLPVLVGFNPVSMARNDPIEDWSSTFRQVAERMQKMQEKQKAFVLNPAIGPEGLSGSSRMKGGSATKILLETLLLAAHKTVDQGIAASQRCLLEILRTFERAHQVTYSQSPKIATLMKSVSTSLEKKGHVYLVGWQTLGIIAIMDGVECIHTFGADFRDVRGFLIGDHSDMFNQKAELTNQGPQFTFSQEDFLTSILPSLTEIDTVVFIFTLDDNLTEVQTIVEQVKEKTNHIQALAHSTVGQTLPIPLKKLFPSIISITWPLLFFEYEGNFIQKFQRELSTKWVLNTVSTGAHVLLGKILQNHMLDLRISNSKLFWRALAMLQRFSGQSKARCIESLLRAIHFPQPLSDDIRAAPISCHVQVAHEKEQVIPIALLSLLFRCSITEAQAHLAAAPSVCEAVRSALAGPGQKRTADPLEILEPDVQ
On the technique in general: qHTS replaces the single test concentration by a dilution series.
`CC(CCc1ccccc1)NCC(O)c1ccc(O)c(C(N)=O)c1` (stereo not drawn): the outcome was inactive.

For the compound `N[C@@H](Cc1cnc[nH]1)C(=O)O`, the outcome was inactive.

For `N[C@H](CO)C(=O)O`, the result was inactive.

`CCCn1c(=O)[nH]c(=O)c2[nH]cnc21`: the result was inactive.

On to `C[N+]1(CCCCC[N+]2(C)CCCC2)CCCC1`, for which the result was inactive.

In the case of `C[C@@H]1C(=O)NC2=Nc3cccc(Cl)c3CN21`, the outcome was inactive.

In the case of `CC(C)COC(=O)OCN1C(=O)CN(CCN2CC(=O)N(COC(=O)OCC(C)C)C(=O)C2)CC1=O`, the result was inactive.

Regarding `CC(C)C[C@H]1C(=O)N2CCC[C@H]2[C@]2(O)O[C@](NC(=O)[C@@H]3C=C4c5cccc6[nH]c(Br)c(c56)C[C@H]4N(C)C3)(C(C)C)C(=O)N12`, the result was inactive.

Consider `C1CCc2nnnn2CC1`, for which the result was inactive.

Take `Nc1cc(Cl)c(NC2=NCCN2)c(Cl)c1`: the outcome was inactive.

As to `O=C1CCC(c2ccc(-n3ccnc3)cc2)=NN1`, the outcome was inactive.

Regarding `CC[C@H](C)C(=O)O[C@H]1CCC=C2C=C[C@H](C)[C@H](CC[C@@H]3C[C@@H](O)CC(=O)O3)[C@H]21`, the outcome was inactive.

Regarding `CC(=O)O[C@H]1C[C@@H]2CC[C@@H]3[C@H](CC[C@@]4(C)[C@H]3C[C@H]([N+]3(C)CCCCC3)[C@@H]4OC(C)=O)[C@@]2(C)C[C@@H]1[N+]1(C)CCCCC1`, the outcome was inactive.

In the case of `CC1(C)CCC(NC(=O)[C@@H](N)CCC(=O)O)CC1`, the result was inactive.

The target of the next experiment is T1, Hexokinase-4 (Homo sapiens) + Glucokinase regulatory protein (Homo sapiens). The experiment in a line: qHTS assay for inhibitors of recombinant human GCK-GKRP interaction: HTRF assay (AID 743207). Conditions: recombinant GCK-GKRP HTRF binding, 60 min, with sorbitol-6-phosphate; series mostly up to 57.5 µM. The method in brief:
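Titration screening format: recombinant GST-GCK and FLAG-GKRP at 5 nM, S6P at 2 uM, labelled anti-tag antibodies, 60 min at RT, dual-wavelength HTRF readout.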
Turning to `CC(CCc1ccccc1)NCC(O)c1ccc(O)c(C(N)=O)c1` (stereo not drawn), the outcome was inactive.

In the case of `N[C@@H](Cc1cnc[nH]1)C(=O)O`, the outcome was inactive.

Consider `N[C@H](CO)C(=O)O`, for which the outcome was inactive.

For `CCCn1c(=O)[nH]c(=O)c2[nH]cnc21`, the outcome was inactive.

As for `C[N+]1(CCCCC[N+]2(C)CCCC2)CCCC1`, the result was inactive.

Take `C[C@@H]1C(=O)NC2=Nc3cccc(Cl)c3CN21`: the result was inactive.

With `CC(C)COC(=O)OCN1C(=O)CN(CCN2CC(=O)N(COC(=O)OCC(C)C)C(=O)C2)CC1=O`, the outcome was inactive.

With `CC(C)C[C@H]1C(=O)N2CCC[C@H]2[C@]2(O)O[C@](NC(=O)[C@@H]3C=C4c5cccc6[nH]c(Br)c(c56)C[C@H]4N(C)C3)(C(C)C)C(=O)N12`, the outcome was inactive.

Consider `C1CCc2nnnn2CC1`, for which the result was inactive.

Turning to `Nc1cc(Cl)c(NC2=NCCN2)c(Cl)c1`, the outcome was inactive.

Turning to `O=C1CCC(c2ccc(-n3ccnc3)cc2)=NN1`, the result was inactive.

As to `CC[C@H](C)C(=O)O[C@H]1CCC=C2C=C[C@H](C)[C@H](CC[C@@H]3C[C@@H](O)CC(=O)O3)[C@H]21`, the outcome was inactive.

`CC(=O)O[C@H]1C[C@@H]2CC[C@@H]3[C@H](CC[C@@]4(C)[C@H]3C[C@H]([N+]3(C)CCCCC3)[C@@H]4OC(C)=O)[C@@]2(C)C[C@@H]1[N+]1(C)CCCCC1`: the result was inactive.

For `CC1(C)CCC(NC(=O)[C@@H](N)CCC(=O)O)CC1`, the outcome was inactive.

The record behind these values is PubChem BioAssay (NCATS).
